# Among all 1,200 compounds or so, about 360 (30%) were called active. No rule for the calls is given here. Not all results are given here. Entries with a potency or affinity are not part of this list.
# Test: bacterial growth inhibition, dose response, counter-screen, BacTiter-Glo luminescence, cherry-picked samples (AID 504843);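 also: growth measured after 8 h incubation at 30 °C; 0% = median of sample compound wells and -100% = antibiotic control wells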
# Settings: BacTiter-Glo ATP luminescence; series mostly up to 15 µM; activity change, negative = inhibition: at the top concentration
row,SMILES,"activity change, negative = inhibition"
1,CC(C)c1nnc(NC(=O)CCS(=O)(=O)Cc2ccccc2)s1,-6.44% (inactive)
2,O=C(COc1ccc2c3c(c(=O)oc2c1)CCCC3)NCc1ccncc1,-29.5% (inactive)
3,O=C(O)CCC(=O)Nc1sc2c(c1C(=O)Nc1cccc3ccccc13)CCCCC2,0.5% (inactive)
4,O=C(NCc1ccc(Cl)cc1)c1cccc(NC2=NC3CS(=O)(=O)CC3S2)c1 (stereo not drawn),8.12% (inactive)
5,Cc1onc(C(=O)NCc2ccc(F)cc2)c1[N+](=O)[O-],2.68% (inactive)
6,O=C(COc1ccc2c3c(c(=O)oc2c1)CCCC3)NCC(O)c1ccccc1 (stereo not drawn),-8.59% (inactive)
7,COc1ccc2c3c(c(=O)oc2c1OCC(N)=O)CCCC3,-17.5% (inactive)
8,Cc1ccc2c(CC(=O)Nc3ccc(N4CCN(C)CC4)cc3C)coc2c1,20.9% (inactive)
9,CCOCCCNC(=S)NCCNc1nc2ccc(C)cc2cc1C#N,5.71% (inactive)
10,COc1cc(C(=O)NC(c2ccccc2)c2ccccc2)cc(OC)c1C,-4.22% (inactive)
11,O=C(Cn1c(=O)n(-c2ccc(F)cc2)c(=O)c2sccc21)NC1CCCCC1,-1.56% (inactive)
12,O=C(NNc1ncnc2c1cnn2-c1ccccc1)c1cccs1,-12.2% (inactive)
13,CC(C)S(=O)(=O)C1=NSC2=NC(=O)/C(=C\c3ccc(-c4cccc(C(=O)O)c4)o3)C(=N)N21,6.02% (inactive)
14,CCc1nc2cc3sc(CC)nc3cc2s1,-14% (inactive)
15,O=C(CCNc1n[nH]c(=O)[nH]c1=O)N1CCCCC1,12.4% (inactive)
16,C(=N\n1cncn1)/c1ccc(N2CCOCC2)cc1,-9.77% (inactive)
17,Cc1cnc(C(=O)OCC(=O)c2ccc(-c3ccccc3)cc2)cn1,-0.804% (inactive)
18,CN(C(=O)COC(=O)c1cccc(S(=O)(=O)N2CCOCC2)c1)C1CCS(=O)(=O)C1 (stereo not drawn),-2.99% (inactive)
19,O=C(OCC(=O)N1CCCC1=O)c1cccc(S(=O)(=O)N2CCOCC2)c1,1.48% (inactive)
20,Cc1ccc(C(=O)N/C(=C\c2cn(S(=O)(=O)N(C)C)c3ccccc23)C(=O)NCCCN2CCOCC2)cc1,1.64% (inactive)
21,COc1ccc(S(=O)(=O)N2CCN(CC(=O)Nc3c(C)n[nH]c3C)CC2)cc1OC,22.9% (inactive)
22,COc1ccc(C)cc1S(=O)(=O)N(CC(=O)NC1CCCC1)c1ccc(F)cc1,10.7% (inactive)
23,COc1cc(CNCc2ccccn2)ccc1OCc1c(Cl)cccc1Cl,1.71% (inactive)
24,Cc1nn(-c2ccccc2)c(Cl)c1/C=N/NC(=O)c1ccccc1NS(=O)(=O)c1cccs1,11.3% (inactive)
25,CCOC(=O)c1c(NC(=O)C2C3C=CC(C3)C2C(=O)O)sc2c1CCC(C)C2 (stereo not drawn),-13% (inactive)
26,COc1ccc(S(=O)(=O)N2CCC(C(=O)N3CCN(C)CC3)CC2)cc1Cl,-12.6% (inactive)
27,COc1ccc(OC)c(S(=O)(=O)N2CCC(C(=O)NC3CC3)CC2)c1,9.45% (inactive)

row,SMILES,"activity change, negative = inhibition"
1,COc1cccc(C(=O)N(CN2CCCC2=O)c2cccc(Cl)c2)c1OC,-0.914% (inactive)
2,COc1ccc(S(=O)(=O)NCCSCc2ccco2)cc1Cl,-3.17% (inactive)
3,NS(=O)(=O)c1cc(C(=O)O)c(NCc2ccco2)cc1Cl,9.75% (inactive)
4,CS(=O)(=O)c1ccc([C@@H](O)[C@@H](CF)NC(=O)C(Cl)Cl)cc1,-13.5% (inactive)
5,CCC[C@@H]1C[C@@H](C(=O)N[C@H]([C@@H](C)O)[C@H]2O[C@H](SC)[C@H](O)[C@@H](O)C2O)N(C)C1 (stereo partly drawn),-11.7% (inactive)
6,O=C(O)CCc1ccc(-c2cccs2)o1,5.51% (inactive)
7,c1ccc(CC2=NCCN2)cc1,-0.359% (inactive)
8,Cc1ccc2[nH]c(=O)c(CNS(=O)(=O)c3ccccc3)c(-c3ccccc3)c2c1,17.9% (inactive)
9,Cc1ccccc1Nc1nnc(C)c(=O)[nH]1,10.6% (inactive)
10,Cc1cccc(-c2onc3ccc(C4(C)OCCO4)cc23)c1,11.3% (inactive)
11,COc1ccc(/C=N/NC(=O)COc2cc(C)cc(C)c2)cc1COC(C)=O,1.36% (inactive)
12,Cc1ccc(NC(=O)CSc2nccn2C)cc1F,-13.7% (inactive)
13,CCn1c(SCC(=O)NC2CCCCC2)nnc1-c1cccnc1,9.43% (inactive)
14,Cc1ccc(N2CC(C(=O)Nc3cc(C(F)(F)F)ccc3N3CCCC3)CC2=O)cc1 (stereo not drawn),-1.85% (inactive)
15,CCOCCCNC(=O)C(c1ccc(C)cc1)N(Cc1cccs1)C(=O)c1ccccc1O (stereo not drawn),-28.2% (inactive)
16,COc1ccc(OC)c(C(=O)CSc2nnc(-c3cccs3)o2)c1,12.4% (inactive)
17,O=C(Nc1ccc(C(=O)O)cc1)/C(=C\C=C\c1ccccc1)NC(=O)c1ccccc1Br,-18.5% (inactive)
18,Cc1noc(NS(=O)(=O)c2ccc(NC(=O)c3ccoc3C)cc2)c1C,19.2% (inactive)
19,O=C(O)c1ccn(COc2ccc(Br)cc2)n1,5.36% (inactive)
20,Cc1ccc(NC(=O)c2cc(N3C(=O)C4CC=CCC4C3=O)ccc2N2CCOCC2)cc1Cl (stereo not drawn),0.728% (inactive)
21,CCOc1ccc(N(CC(=O)NCc2ccc(OC)cc2)S(=O)(=O)c2c(C)[nH]c(=O)[nH]c2=O)cc1,14.2% (inactive)
22,CN1CCc2c(sc3nc(SCC(=O)N4CCOCC4)nc(N)c23)C1,12.1% (inactive)
23,Cc1cc(C)c(C#N)c(Oc2ccccc2Br)n1,-1.47% (inactive)
24,Cc1nnc(Nc2ccc(Cl)c(C(F)(F)F)c2)[nH]c1=O,2.24% (inactive)
25,CC(/C=N/NC(=O)c1n[nH]c2c1CCC2)=C\c1ccccc1,-2.7% (inactive)
26,CCCN=C1N(CC)C[C@@H]2[C@@H]3C(=O)N(C)C(=O)[C@@H]3[C@](Cc3ccccc3)(C(=O)OC)N12,18.6% (inactive)
